# Test results published in ChEMBL document CHEMBL1201862, “PubChem BioAssay data set” (2004).
# The whole screen tested about 55,000 sequences, of which about 2,500 (4.5%) were called active. Cut-off read from the data, not from the text of the source: active = GI50 up to about 1.1 µM and inactive = higher. Not all results are given here. Measured potencies and affinities stand elsewhere.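 A five-concentration, 48-hour dose response in 96-well plates underlies each endpoint, interpolated linearly between surrounding concentrations. Here, GI50 denotes the concentration required for 50% inhibition of growth.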
# System: EKVX
# Experiment: NCI tumour cell line growth inhibition, 48 h
row,Substance,GI50 [µM]
1,"[Bis(aminomethyl)pentamethylenesilane]dichloropaltinum(II), CHEMBL2146202",18.2
2,"[Bis(aminomethyl)ethylmethylsilane]tetrachloroplatinum(IV), CHEMBL2146192",29.6
3,"[Bis(aminomethyl)tetramethylenesilane]tetrachloropaltinum(IV), CHEMBL2146189",40.9
4,"[Bis(aminomethyl)tetramethylenesilane]dichloropaltinum(II), CHEMBL2146205",55.6
5,"[Bis(aminomethyl)dimethylsilane]tetrachloroplatinum(IV), CHEMBL2146190",38.2
6,"CISPLATIN, CHEMBL11359",7.1
7,"[Bis(aminomethyl)diethylsilane]tetrachloroplatinum(IV), CHEMBL2146203",31.6
8,"mu-(1,7-nanodiamine-N,N')bis-(cis-aminedichloroplatimum (II)), CHEMBL2146215",> 100
9,"[Bis(aminomethyl)dimethylsilane]dichloroplatinum (II), CHEMBL2146201",> 100
10,"[Bis(aminomethyl)pentamethylenesilane]tetrachloropaltinum(IV), CHEMBL2146204",56.1
11,"cis-Bis[[(trimethylsilyl)methyl]amino]tetrachloroplatinum(IV), CHEMBL2146191",4.68
